The source of these data is PubChem BioAssay AID1851 (National Center for Advancing Translational Sciences (NCATS), 2009).

“And” between values parts separate entries of the source, which are not always exact repeats. Equal values may be shown once. Hit rate of the full screen: of about 16,000 compounds, about 5,700 (36%) were called active. Roughly 24% stayed inconclusive and do not appear here. The list shows a part of the results. Unmarked numbers belong to inactive results. Calls follow the shape of the dose curve; as a rule, active = well fitted curve in the direction sought with a large enough effect; inconclusive = small, poorly fitted or top-dose-only effect, or effect the other way; inactive = no such curve, though single readings can be large or run the other way.
% is scaled to controls: 0 for no effect and ±100 for the full control effect.

Cytochrome P450 1A2 (Homo sapiens), sequence (P05177 whole entry, looked up): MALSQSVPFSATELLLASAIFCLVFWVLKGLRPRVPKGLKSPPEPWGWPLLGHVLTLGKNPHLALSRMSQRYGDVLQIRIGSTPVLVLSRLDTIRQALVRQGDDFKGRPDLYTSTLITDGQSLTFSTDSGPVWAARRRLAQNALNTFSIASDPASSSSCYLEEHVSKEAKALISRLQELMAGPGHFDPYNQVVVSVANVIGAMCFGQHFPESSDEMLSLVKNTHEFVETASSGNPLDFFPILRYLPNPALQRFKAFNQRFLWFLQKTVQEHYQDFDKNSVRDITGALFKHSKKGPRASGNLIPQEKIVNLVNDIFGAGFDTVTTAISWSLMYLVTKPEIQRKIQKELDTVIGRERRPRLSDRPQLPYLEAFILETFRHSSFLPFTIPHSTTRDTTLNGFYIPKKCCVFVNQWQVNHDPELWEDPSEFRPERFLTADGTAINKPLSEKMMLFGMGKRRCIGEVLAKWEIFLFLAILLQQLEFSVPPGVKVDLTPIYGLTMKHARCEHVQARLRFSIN

For this assay, the target named is Cytochrome P450 1A2 (Homo sapiens) (UniProt P05177). Briefly: Cytochrome panel assay with activity outcomes. To be noted: recombinant CYP, pro-luciferin dealkylation, luminescence, p450-cyp1a2; series mostly up to 57.1 µM. How it is done:
The P450 gene superfamily is involved in the metabolism and clearance of xenobiotics. This assay used various human CYP P450 isozymes to measure the dealkylation of various pro-luciferin substrates to luciferin. The luciferin is then measured by luminescence after the addition of a luciferase detection reagent. Pro-luciferin substrate concentration in the assay was equal to its KM for its CYP P450 isozyme. Inhibitors and some substrates limit the production of luciferin, and decrease measured luminescence.
NCGC Assay Protocol Summary:
1, Reagent, 2 uL, Isozyme and Pro-Luciferin
2, Library compounds, 23 nl, 40 uM to 0.24 nM dilution series
3, Controls, 23 nl, Isozyme specific inhibitor
4, Reagent, 2 uL, NADPH regeneration solution
5, Incubation time, 60 min, Isozyme specific temperature
6, Reagent, 4ul, Detection reagent
7, Incubation time, 20 min, Isozyme specific temperature
8, Detection, 1 sec, ViewLux luminescent read
The luciferase-based P450-GloTM Screening Systems were obtained from Promega (Madison, WI) for CYP 1A2 (V9770), CYP 2C9 (V9790), CYP2 C19 (V9880), CYP 2D6 (V9890), and CYP 3A4 Luciferin-PPXE (V9910) and were adapted for 1,536-well microplates and an automated protocol. The control compounds furafylline for 1A2 (F124), sulfaphenazole for CYP 2C9 (S0758), ketoconazole for CYP 2C19 (K1003), quinidine for 2D6 (Q3625), and ketoconazole for 3A4 (K1003) were purchased from Sigma Aldrich (St. Louis, MO). Recombinant P450 enzymes were obtained from baculovirus constructs expressed in insect cells (BD/Gentest).
Medium-binding white solid Kalypsys plates used. Mixtures kept on ice. 1A2: 10 nM 1A2, 100 uM Luc-ME, 100 mM KPO4; 2C9: 10 nM 2C9, 100 uM Luc-H, 25 mM KPO4; 2C19: 5 nM 2C19, 10 uM Luc-H EGE, 50 mM KPO4; 2D6: 5 nM 2D6, 30 uM Luc-ME EGE, 100 mM KPO4; 3A4: 10 nM, 25 uM Luc-PPXE. All amounts are reflected in their final concentration, working concentration is 2x.
NADPH regeneration solution: 1.3 mM NADP+, 3.3 mM glucose-6-phosphate, 3.3 mM MgCl2, 0.4 U/mL glucose-6-phosphate dehydrogenase for all isozymes, 200 mM KPO4 for 3A4. Mixture prepared at RT but kept on ice during automated run.
RT incubation in auxilliary plate hotel for 1A2, 2D6, and 3A4; 37C for 2C9 and 2C19.
Keywords: P450, CYP1A2, CYP2C19, CYP2C9, CYP2D6, CYP3A4, Luciferase, MLSMR, MLSCN, NIH Roadmap, qHTS, NCGC
For orientation: AC50 means the concentration giving half of the maximal activity seen. On to `C[C@H](N)Cc1c[nH]c2ccc(OCc3cccs3)cc12`, for which the half-maximal activity concentration (AC50) is 1.58 µM (active) and 126 nM (active).

With `COc1ccc2c(c1)CCC1[C@@H]2CCC2(C)[C@@H](NCCCCCCN3C(=O)C=CC3=O)CC[C@@H]12` (stereo not given in full), the AC50 entry was “inactive”. Still for that read-out and setting: for `Cc1ccc(S(=O)(=O)N[C@@H](CCCCN)C(=O)CCl)cc1` the value was “inactive”. With `CC(C)N(CC[C@@](C(N)=O)(c1ccccc1)c1ccccn1)C(C)C`, the AC50 entry was “inactive”.

As for `COc1ccc(C[C@H]2c3cc(OC)c(OC)cc3CCN2C)cc1OC`, the AC50 result was “inactive”.

As for `COc1ccc(NC(=O)NC2CC3CCCC(C2)N3Cc2ccccc2)cc1` (stereo not given), the AC50 result is “inactive”. Take `c1ccc2nc(N3CCNCC3)ccc2c1`: the AC50 was 1.58 µM (active) and 1.26 µM (active) and 251 nM (active). On the same count and under the same terms, for `c1ccc(N2CCC3(CCNCC3)CC2)cc1` the value was “inactive”. Still for that read-out and setting: for `CCCOc1ccc2[nH]cc(C3=CCNCC3)c2n1` the value was 0.126 µM (active); for `O=C1NC(=S)NC(=O)C1=Cc1cccc2cc3ccccc3cc12`, 0.398 µM (active); for `CC(=Nc1c(C)n(C)n(-c2ccccc2)c1=O)c1c(O)n(Cc2ccccc2)c(=O)[nH]c1=O`, “inactive”. The same measure, in the same setting: the value for `CN1CCN(c2ccc3ccccc3n2)CC1` was 10 µM (active) and 3.16 µM (active).

Regarding `CC(C)(O/N=C(\C(=O)N[C@@H]1C(=O)N2C(C(=O)[O-])=C(C[n+]3ccccc3)CS[C@@H]12)c1csc(N)n1)C(=O)O`, the activity, negative = inhibition was -8.23% [at 25.6 µM]. Take `CCC(=O)O[C@@](Cc1ccccc1)(c1ccccc1)[C@@H](C)CN(C)C`: the activity, negative = inhibition was -8.18% [at 25.6 µM].

On to `NO`, for which the AC50 entry is “inactive”.

`C=CCN1C[C@@H](C)N([C@H](c2ccc(C(=O)N(CC)CC)cc2)c2cccc(OC)c2)C[C@H]1C`: the AC50 entry is “inactive”. The same measure, in the same setting: for `CCCC[N+]1(C)[C@@H]2CC(OC(=O)[C@@H](CO)c3ccccc3)C[C@H]1[C@H]1O[C@H]12` (stereo not given in full) the value was “inactive”. For `NC[C@@H](CC(=O)O)c1ccc(Cl)cc1`, the AC50 entry is “inactive”.

`CC(=O)O[C@@H]1CN2CCC1CC2`: the AC50 entry was “inactive”. `C=C1[C@@H]2C[C@@]3([C@H]1O)[C@H]1C[C@@H]4[C@@]5(C)CC[C@H](O)[C@]4([C@H]1N(CC)C5)[C@H]3C[C@H]2O`: the AC50 result was “inactive”. Still for that read-out and setting: for `O=c1[nH]oc2c1CCNC2` the value was “inactive”; for `CCCn1c(C)c(C(=O)c2cccc3ccccc23)c2ccccc21`, 2 µM (active). With `C=C[C@H]1CN2CC[C@@H]1C[C@H]2[C@@H](O)c1ccnc2ccccc12`, the AC50 result is “inactive”.

`CC(C)c1c(CN(C)[C@@H](C)Cc2ccccc2)n(C)n(-c2ccccc2)c1=O`: the AC50 result was “inactive”. Same read-out and setting: the value for `N[C@H](Cc1o[nH]c(=O)c1Cl)C(=O)O` was “inactive”; that for `CN(C)C(=O)Oc1cccc([N+](C)(C)C)c1` was “inactive”; that for `O=S(=O)(c1ccccc1)N1CCCCC1c1cccnc1` (stereo not given) was “inactive”. On the same count and under the same terms, for `N[C@@H](CSC1c2ccccc2-c2ccccc21)C(=O)O` the value was 2.51 µM (active); for `CCN1C[C@@]2(COC)CC[C@H](OC)[C@]34[C@@H]1[C@]1(OCO[C@@]15C[C@@H](OC)C1C[C@H]3[C@H]5[C@@H]1OC)[C@H](O)[C@@H]24`, “inactive”; for `CCCCn1c(O)c(C(CC)=Nc2ccc(OC)cc2OC)c(=O)[nH]c1=O`, 12.6 µM (active).

Take `CC[C@@H](CO)Nc1nc(NCc2ccccc2)c2ncn(C(C)C)c2n1`: the AC50 is 12.6 µM (active). With `CN(C)CCC(=O)[C@@]1(O)CC[C@H]2[C@H]3CC=C4C[C@@H](O)CC[C@]4(C)[C@H]3CC[C@]21C`, the activity, negative = inhibition was -5.71% [at 11.4 µM]. Turning to `CC(=O)OCC(=O)[C@@H]1CC[C@H]2[C@H]3CC[C@H]4C[C@@H](O)CC[C@]4(C)[C@@H]3C(=O)C[C@@]12C`, the AC50 result was “inactive”. Consider `N[C@H]1C[C@H]1c1ccccc1`, for which the AC50 was 5.01 µM (active). Turning to `CN1[C@H](CC(=O)c2ccccc2)CCC[C@H]1C[C@H](O)c1ccccc1`, the AC50 is 15.8 µM (active).

Turning to `NC(=O)CN1CCCC1=O`, the AC50 entry was “inactive”.

For `C=C(C)CN1CC[C@@]23c4c5ccc(O)c4O[C@H]2c2[nH]c4ccccc4c2C[C@]3(O)[C@@H]1C5`, the AC50 result is “inactive”. Still for that read-out and setting: for `c1ccc2sc(C3(N4CCCCC4)CCCCC3)cc2c1` the value was “inactive”. As for `CC(C)(C)C(=O)CP(=O)(O)O`, the activity, negative = inhibition is -9.4% [at 11.4 µM].

Regarding `O=C(Oc1ccccc1)N1CCC2(CCCN(Cc3nccs3)C2)CC1`, the AC50 entry was “inactive”. Regarding `O=[As](O)(O)c1ccc(N=Nc2ccc(O)cc2)cc1`, the activity, negative = inhibition was -14.5% [at 11.4 µM]. On the same count and under the same terms, the value for `O=C(O)C[C@H]1NCc2cc3ccccc3nc21` was -4.93% [at 2.29 µM]. As for `C[C@H](Br)CN(C[C@H](C)Br)c1ccc2c(c1)Cc1ccccc1-2`, the AC50 is 3.16 µM (active). For `CC[N@+]1(C)CCC[C@@H](OC(=O)C(O)(c2ccccc2)c2ccccc2)C1`, the activity, negative = inhibition was 2.32% [at 25.6 µM]. With `CN1[C@H]2CC(=O)C[C@@H]1[C@@H](O)C2`, the AC50 entry was “inactive”.
